Reference: PubChem BioAssay (NCI)
About 83,000 compounds went through this panel and 20% of them were active in at least one assay; those are over-represented in the sample as a whole.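 Each cell line was grown in a 96-well plate and treated with one concentration of compound for 48 hours. Values below 10 were considered active.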 Activity calls are given as the source filed them.

system: BT-549 breast; assay: NCI-60 one-dose screen, 48 h (100 = growth as untreated, 0 = no growth, -100 = all killed); details: 10 µM unless noted
Experimental: Growth inhibition of the BT-549 human tumor cell line is measured as a screen for anti-cancer activity. Cells are grown in 96 well plates and exposed to the test compound for 48 hours. Compounds are tested at a single concentration, which is 10^-5 M for most compounds. The reported endpoint is percent growth (GI% or GIPRCNT), where numbers from 0 - 100% represent growth inhibition, and numbers from -100% - 0 represent cell death. For example, a value of 40 represents 60% growth inhibition. A value of 0 means no net growth occurred over the course of the experiment. A value of -40 indicates 40% of cells at the beginning of the experiment died by the end of the experiment. A value of -100 means all cells are dead at the end of the experiment.
NCI-60 Human Tumor Cell Lines Screen was performed using the standard one-dose NCI protocol, which is described in more detail at https://dtp.cancer.gov/discovery_development/nci-60/default.htm.
Compounds with GIPRCNT values below 10 were considered active. Activity score was based on GIPRCNT using the following formula: […]
Score is 0 for GIPRCNT values of 100 or above, 50 for GIPRCNT values of 0, and 100 for GIPRCNT values of -100.

| Compound | growth |
| --- | --- |
| CC(C)OCCCNCC(=O)Nc1ccc(S(=O)(=O)c2ccc(NC(=O)CNCCCOC(C)C)cc2)cc1 | 102% (inactive) |
| CN(C)c1ccc(-c2cc(-c3ccc(Nc4nc(Nc5ccccc5)nc(Nc5ccc(Cl)cc5)n4)cc3)nc(N)n2)cc1 | 51.4% (inactive) |
| Cc1ccc(S(=O)(=O)Nc2sccc2-c2nc(-c3ccccc3)no2)cc1 | 92.5% (inactive) |
| CCCCCCCCN(CCCCCCCC)C(=N)c1ccnc2ccccc12 | 66.2% (inactive) |
| Cc1cc(=O)c2cc3nc(-c4cccnc4)oc3c(Br)c2o1 | 103% (inactive) |
| CCNCCNc1cc(-c2cccc(C(F)(F)F)c2)c(C#N)c2nc3ccccc3n12 | -64.6% (active) |
| COc1cc(C2C=C(c3cccc(NC(C)=O)c3)Nc3ncnn32)cc(OC)c1OC (stereo not given) | -0.0208% (active) |
| COc1ccc(C2CC(c3ccccc3)=NN2c2nc(C)c(C(C)=O)s2)cc1 (stereo not given) | 110% (inactive) |
| Cc1ccc(NC(=O)C(Cl)Cl)cc1 | 110% (inactive) |
| O=S(=O)(NCCNc1cc(-c2c(-c3cccc(O)c3)nc3sccn23)ccn1)c1ccc(Cl)cc1 | 50.2% (inactive) |
| CS(=O)(=O)c1ccc(-c2nc3cc(Cl)ccc3n2CC(=O)NO)cc1 | 97.6% (inactive) |
| CCOc1ccc(-c2nc3ccc(-c4nc5ccc(N6CCN(C)CC6)cc5[nH]4)cc3[nH]2)cc1OCC | -29.5% (active) |
| CCOC(=O)C(=CNc1ccccc1[N+](=O)[O-])C(=O)OCC | 103% (inactive) |
| C=C1C(=O)O[C@H]2[C@H]1CC/C(COC(=O)/C=C\C(=O)NCc1ccc(Cn3c(=O)sn(CCCI)c3=O)cc1)=C\CC[C@@]1(C)O[C@@H]21 | -56.2% (active) |
| Cc1ccc2c(n1)C(=O)C(Oc1ccc(F)cc1)=CC2=O | 85.4% (inactive) |
| CCc1c(C(=O)N[C@@H]2c3cc(Cl)ccc3CC[C@@H]2O)[nH]c(C)c1C(C)=O | 80.7% (inactive) |
| N#C/C(=C\c1ccc2c(c1)OCO2)n1nnc2ccccc21 | 30.3% (inactive) |
| COc1cc2c(O)n(CCCn3ccnc3)c3c4cnc5cccc(c(=O)c3c2cc1OC)c54 | 27.6% (inactive) |
| CN(CCC(=O)/C(=C\c1ccccc1)c1ccc(Cl)cc1)Cc1ccccc1 | 12.7% (inactive) |
| CCn1nc(C#Cc2c(C)ccc3c(Nc4ccc(Cl)cc4)nccc23)c2c(N)ncnc21 | 10.5% (inactive) |

| Compound | growth |
| --- | --- |
| C=C1C(=O)O[C@H]2[C@H]1CC/C(COC(=O)/C=C\C(=O)NCc1ccc(Cn3c(=O)sn(-c4ccc(Cl)cc4)c3=O)cc1)=C\CC[C@@]1(C)O[C@@H]21 | -40.9% (active) |
| C=C(CNCCc1ccc(O)cc1)[C@@H]1CC[C@]2(COC3CCCCO3)CC[C@]3(C)[C@H](CC[C@@H]4[C@@]5(C)CCC(N)C(C)(C)[C@@H]5CC[C@]43C)[C@@H]12 (stereo not given in full) | -70% (active) |
| O=c1cc(-c2ccc(OCc3ccccc3)cc2)oc2c(I)c(OCc3ccccc3)cc(OCc3ccccc3)c12 | 101% (inactive) |
| COc1cc2c(cc1OC)-c1ccc3cc4c(cc3c1N(CCCN(C)C)C2)OCO4 | 41.2% (inactive) |
| N#C/C=C(\c1ccc([N+](=O)[O-])cc1)n1nnc2cc(Cl)c(Cl)cc21 | 33.7% (inactive) |
| Cc1cc(-c2ccc(N(C)C)cc2)c2sc(=O)[nH]c2n1 | 74.6% (inactive) |
| Cn1ccc(Cc2cnc(N)s2)n1 | 102% (inactive) |
| COc1ccc2cc(-c3ccc(C(=O)NN)c(C)n3)ccc2c1 | 88.9% (inactive) |
| CCOc1cc(N)ccc1C(=O)NCCCN(CC)CC | 98.8% (inactive) |
| COc1ccc(-c2cc(-c3ccc(Nc4nc(Nc5ccccc5)nc(Nc5ccc(Cl)cc5)n4)cc3)nc(N)c2C#N)cc1 | -50.6% (active) |
| COc1ccc(O)c(-c2cc(-c3ccccc3)c(C#N)c(=O)[nH]2)c1 | 70.6% (inactive) |
| CC/C=C/[C@@H]1C=C[C@@H]2CCC[C@H]2[C@@H]1CC[C@H](O)[C@H](C)N | 85.9% (inactive) |
| C=C(Cl)COC(=O)C(C)(C)O | 104% (inactive) |
| CC1(C)C(=O)/C(=C\c2cccnc2)C[C@]2(C)[C@H]3CC=C4[C@@H]5C[C@@](C)(C(=O)O)CC[C@]5(C)CC[C@@]4(C)[C@]3(C)CC[C@@H]12 | 96.6% (inactive) |
| CCn1c(Sc2nnc(Nc3ccccc3)s2)nc2c1c(=O)n(C)c(=O)n2C | 87.1% (inactive) |
| CCN(CC)CC(O)CNc1c2ccc(Cl)cc2nc2ccc(OC)cc12 (stereo not given) | 42.9% (inactive) |
| Fc1ccc(Nc2ccc3cc(OCCCN4CCOCC4)ccc3n2)cc1F | 68.6% (inactive) |
| CCn1c(Sc2nnc(NC(C)=O)s2)nc2c1c(=O)n(C)c(=O)n2C | 92.8% (inactive) |
| NC(N)=N/N=C/c1ccc(Br)cc1 | 92.3% (inactive) |
| CCN(CC)N=Nc1nn(C(=O)Nc2ccc(Cc3ccccc3)cc2)c2ccc(Cl)cc12 | 84.1% (inactive) |
